Compound activity: PubChem, Broad Institute
Compounds with a hit are over-represented: about 3.4% of the library has one in this group of screens.
HSF1 inhib: HSF1 inhibition; NIH3T3-HGL HSE-luciferase, MG132-induced, luminescence 8 h; active compounds read low; 0.77% of 300,000 active; activity change, negative = inhibition, % at 7.5 µM (by protocol);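 active = more than half of replicate wells show activity change below -50%, luminescence cut by over half; inconclusive = some wells, but at most half, below -50%; inactive = no replicate well below -50%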;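 note: luciferase reports HSF-1 transcriptional activity via heat shock element; 0% = median of DMSO wells and -100% = zero luminescence signal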
esBAF inh: blocks esBAF chromatin remodeling in mouse ES cells; reporter increase, % at 12.5 µM; 2% of 350,000 active; Bmi1-luciferase knock-in reporter, 24 h; 100% = twice the neutral-well signal; AID 602393; in the data active = activation above about 40%; inconclusive = no clear call, values can overlap the other calls;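 note: 0% = median of the plate's neutral control wells and 100% = double that signal; a rise in the Bmi1 reporter signal indicates esBAF inhibition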
HSF-1 act: increases HSF-1 driven luciferase reporter signal; activation, % at 9 µM; 1.7% of 300,000 active; NIH3T3-HGL HSF-1 luciferase reporter, MG132, 8 h; 100% = twice DMSO control signal;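 active = mean replicate activation of at least 50% with a set share of replicates each reaching 50%; inconclusive = only one of those two conditions met; inactive = mean below 50% and too few replicates reaching it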;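 note: 0% = median of the neutral control wells and 100% = twice that signal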
Vif inh: blocks HIV Vif function; HEK293T cells, Vif self-association by quenched fluorescence, imaging, 24 h; 0.35% of 340,000 active; inhibition, % at 7.49 µM; in the data active = inhibition above about 50%, passing the limit was not always enough; inconclusive = no clear call, values can overlap the other calls; inactive = below about 31%
An asterisk follows results filed as active; ? = inconclusive; · = no result shown.

SMILES | HSF1 inhib | esBAF inh | HSF-1 act | Vif inh
S=C(Nc1ccc2nsnc2c1)N1CCCC1 | 40.9 | 80.5* | 75.1* | -3.0
C[C@H]1CN([C@@H](C)CO)C(=O)c2cc(NS(=O)(=O)c3ccc(F)cc3)ccc2O[C@@H]1CN(C)Cc1ccc(Cl)c(Cl)c1 | · | -5.7 | · | ·
O=C(COc1ccccc1Br)Nc1ccc2c(c1)OCCCO2 | 26.3 | 51.1* | 57.2* | 9.6
COc1cc(SC)ccc1C(=O)NCC1CCCO1 (centres undefined) | -74.0* | 20.1 | -80.0 | 6.0
NC(=O)c1c(NC(=O)c2ccccc2C(=O)O)sc2c1CCCC2 | -6.2 | -3.0 | 4.3 | 8.7
COC(=O)c1nn(-c2ccccc2)c(-c2ccccc2)c1C(=O)c1ccccc1 | -3.2 | -13.7 | 3.0 | 50.2*
Cc1ccc2c(c1)N(CC(=O)N1CCCCCC1)C(=O)C(C)O2 (centres undefined) | -0.4 | -1.3 | 2.4 | 69.0*
O=[N+]([O-])c1ccccc1/C=N/N1CCN(c2ccccn2)CC1 | 18.6 | 60.0* | 19.2 | 6.9
CC(C)Nc1nc(Cl)nc(Nc2ccccc2)n1 | 14.3 | 60.5* | 18.4 | -2.2
O=C(C[C@H]1C=C[C@@H](NC(=O)c2ccccc2)[C@@H](CO)O1)NCc1ccncn1 | · | -7.5 | · | ·
Cc1cc(C(=O)Nc2cccc3c2O[C@@H](CN(C)CC2CC2)[C@@H](C)CN([C@H](C)CO)C3=O)n(C)n1 | · | -3.5 | · | ·
C/C=C/c1cnc2c(c1)C(=O)N([C@H](C)CO)C[C@@H](C)[C@H](CN(C)C(=O)CN1CCOCC1)O2 | · | -0.6 | · | ·
COc1cccc(N(CC(=O)Nc2cccnc2)S(C)(=O)=O)c1 | -80.8* | 1.4 | -85.0 | -9.5
CCCCOC(=O)c1ccc(Nc2ccc([N+](=O)[O-])cn2)cc1 | 2.6 | · | 0.5 | -1.3
Cc1cc(C)nc(NC(=S)Nc2ccccc2)n1 | 26.4 | · | 51.4* | -11.9
Cc1ccc(C(=O)NC(=S)NNC(=O)c2ccccc2O)cc1 | 4.8 | -0.2 | 4.7 | -21.2
O=S(=O)(Nc1ccc2c(c1)nc1n2CCN(Cc2ccccc2)C1)c1ccc(Cl)cc1 | 34.7 | -0.4 | 66.8* | -14.7
Cc1ccc2oc(-c3cccc(NC(=O)c4ccc(Br)o4)c3)nc2c1 | 7.4 | 65.0* | 45.6 | 0.2
COCCn1c(C)cc(C(=O)COc2ccc(C)nc2[N+](=O)[O-])c1C | -32.7 | -61.5 | -33.1 | -5.3
CC1(C)Cc2c(sc3[nH]c(=S)n(Cc4ccco4)c(=O)c23)CO1 | 22.8 | -6.3 | 40.3 | -16.9
CCCOc1ccc2c3c(c(=O)oc2c1)CCCC3 | 6.4 | 47.6* | 22.5 | -0.6
C[C@H]1CN([C@@H](C)CO)C(=O)Cc2cc(NC(=O)C3CCCCC3)ccc2O[C@@H]1CN(C)S(=O)(=O)c1ccc(Cl)cc1 | · | 4.5 | · | ·
Cc1noc(C)c1S(=O)(=O)Nc1ccc2c(c1)CC(=O)N([C@H](C)CO)C[C@@H](C)[C@@H](CN(C)Cc1ccc(Cl)c(Cl)c1)O2 | · | 2.5 | · | ·
CCOc1ccc(NC(=O)CC2C(=O)N(CC)C(=S)N2CCN2CCOCC2)cc1 (centres undefined) | 5.7 | · | -14.8 | 19.5
C[C@@H]1CN([C@@H](C)CO)C(=O)c2cc(N(C)C)ccc2O[C@@H]1CN(C)S(=O)(=O)c1ccc(Cl)cc1 | · | 2.5 | · | ·
SMILES | HSF1 inhib | esBAF inh | HSF-1 act | Vif inh
CC1CCCN(C(=S)Nc2ccc(Nc3ccccc3)cc2)C1 (centres undefined) | 60.5 | · | 93.1* | 3.7
S=C(NCc1ccccc1)Nc1cccc2ccccc12 | 1.8 | · | 25.0 | ·
O=C(O)c1cc(S(=O)(=O)Nc2ccc3c(c2)OCCO3)c(Cl)cc1Cl | -68.6* | -71.9 | -71.2 | 8.3
Cc1cnc(NC(=O)COc2ccccc2)s1 | 27.1 | 22.3 | 61.4* | -5.9
COc1ccc(NC(=O)N(C)C[C@@H]2OCc3cn(nn3)CCCC(=O)N([C@@H](C)CO)C[C@@H]2C)cc1 | · | -3.4 | · | ·
CC(=O)Oc1cc2c(cc1OC(C)=O)C(=O)CCCC2 | · | -7.4 | · | 57.2*
COc1cccc(C=Nc2ccccc2C(=O)Nc2nccs2)c1OC | 0.0 | -1.1 | -11.5 | -7.3
C[C@@H]1CN([C@@H](C)CO)C(=O)c2cc(NC(=O)C3CCCCC3)ccc2O[C@@H]1CN(C)C(=O)Nc1ccc(C(F)(F)F)cc1 | · | 3.3 | · | ·
C[C@@H]1CN([C@@H](C)CO)C(=O)c2cc(N(C)C)ccc2O[C@@H](C)CCCCO[C@H]1CN(C)Cc1ccc2c(c1)OCO2 | · | -7.7 | · | ·
COc1cccc(NC(=O)c2cccc(C(=O)Nc3cccc(OC)c3)c2)c1 | 7.7 | -0.8 | 16.2 | -0.1
O=C(Nc1ccc(Br)cn1)c1ccc2ccccc2c1 | 17.9 | 55.7* | ? | 2.4
CO[C@H]1CN(C)C(=O)c2cc(NC(=O)Nc3cccc(F)c3)ccc2OC[C@H](C)N(C)C[C@H]1C | · | -3.2 | · | ·
CNC[C@@H]1OCCCC[C@H](C)Oc2ccc(NC(=O)Nc3cccc4ccccc34)cc2C(=O)N([C@@H](C)CO)C[C@H]1C | · | 1.3 | · | ·
CC(C)c1ccc(Nc2nc(Cl)nc(NCCO)n2)cc1 | -2.4 | 7.9 | -0.1 | 0.9
C[C@@H]1CN([C@H](C)CO)C(=O)c2cc(NC(=O)C3CCCCC3)ccc2O[C@@H](C)CCCCO[C@H]1CN(C)S(=O)(=O)c1cn(C)cn1 | · | -7.8 | · | ·
O=C(Nc1ccccc1)Nc1nnc(-c2ccccc2)s1 | 6.5 | 50.5* | 31.2 | -1.2
